Results taken from PubChem BioAssay AID1326 (NMMLSC, 2008).
Among all 190,000 compounds or so, about 130 (0.068%) were called active. For the sample, actives were picked, then their nearest neighbours and some compounds at random. Unmarked numbers belong to inactive results. Cut-off read from the data, not from the text of the source: active = inhibition above about 40%; inactive = the rest.

Biological target: ATP-dependent translocase ABCB1 (Homo sapiens) (UniProt P08183)
Assay: ABCB1 efflux pump inhibitors, primary screen, cell-based, multiplex, flow cytometry, ABCG2 counter-screen (AID 1326);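 note: 0% = vehicle and 100% = reference inhibitor; higher value means more JC-1 retained so stronger ABCB1 efflux block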
Conditions: CCRF-Adr cells, JC-1 efflux, at 6.6 µM, active compounds read high

ATP-dependent translocase ABCB1 (Homo sapiens), sequence (P08183 whole entry, looked up): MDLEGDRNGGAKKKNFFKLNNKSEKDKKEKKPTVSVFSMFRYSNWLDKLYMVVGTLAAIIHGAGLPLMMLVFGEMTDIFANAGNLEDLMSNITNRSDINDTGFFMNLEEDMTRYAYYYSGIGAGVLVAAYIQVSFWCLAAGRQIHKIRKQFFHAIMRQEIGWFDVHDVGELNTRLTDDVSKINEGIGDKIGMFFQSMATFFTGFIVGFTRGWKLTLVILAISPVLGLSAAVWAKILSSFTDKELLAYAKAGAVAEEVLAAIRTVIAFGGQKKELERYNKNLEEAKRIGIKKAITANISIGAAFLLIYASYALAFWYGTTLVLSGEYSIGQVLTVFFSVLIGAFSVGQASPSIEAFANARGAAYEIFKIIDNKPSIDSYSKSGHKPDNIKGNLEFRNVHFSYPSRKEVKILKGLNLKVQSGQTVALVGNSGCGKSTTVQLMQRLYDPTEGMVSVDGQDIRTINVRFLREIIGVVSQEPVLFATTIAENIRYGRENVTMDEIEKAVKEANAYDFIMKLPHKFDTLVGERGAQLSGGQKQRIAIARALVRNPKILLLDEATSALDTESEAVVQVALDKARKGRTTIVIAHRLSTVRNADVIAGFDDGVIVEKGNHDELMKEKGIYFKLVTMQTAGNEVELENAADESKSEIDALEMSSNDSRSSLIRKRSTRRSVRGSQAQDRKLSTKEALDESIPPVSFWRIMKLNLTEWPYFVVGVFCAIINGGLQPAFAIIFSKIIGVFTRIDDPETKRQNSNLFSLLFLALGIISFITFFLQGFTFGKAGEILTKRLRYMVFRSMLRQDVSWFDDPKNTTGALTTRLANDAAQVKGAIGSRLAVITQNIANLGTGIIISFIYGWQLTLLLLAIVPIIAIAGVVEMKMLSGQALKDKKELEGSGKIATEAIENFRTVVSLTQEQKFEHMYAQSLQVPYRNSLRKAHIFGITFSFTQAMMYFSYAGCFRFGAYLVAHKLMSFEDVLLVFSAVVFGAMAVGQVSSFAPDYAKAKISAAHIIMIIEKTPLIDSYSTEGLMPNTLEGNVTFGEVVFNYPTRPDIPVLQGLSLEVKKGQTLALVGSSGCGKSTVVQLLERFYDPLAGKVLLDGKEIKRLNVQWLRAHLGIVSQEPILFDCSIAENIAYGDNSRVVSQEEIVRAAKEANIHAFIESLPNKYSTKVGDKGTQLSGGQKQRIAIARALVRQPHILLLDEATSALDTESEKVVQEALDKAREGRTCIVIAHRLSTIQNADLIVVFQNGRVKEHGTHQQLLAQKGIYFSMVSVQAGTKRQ

Row | Structure (SMILES) | inhibition
1 | CCCn1nc(NS(=O)(=O)c2ccccc2)c2cc3cc(C)ccc3nc21 | 0.68%
2 | N#Cc1c(NC(=O)c2ccc(N3CCOCC3)c([N+](=O)[O-])c2)sc2c1CCCC2 | 0.71%
3 | O=C(C1CCCO1)N1CCN(C(=S)NC2CC2)CC1 (stereo not given) | 0.55%
4 | CC1=CC(=C(C#N)c2nc3ccccc3s2)C=C(C)N1c1ccc(F)cc1F | -0.7%
5 | C/C(=N\Nc1ncc(Cl)cc1Cl)c1cccs1 | 0.7%
6 | CCOCCCn1c(NN)nc2ccccc2c1=O | 0.54%
7 | COc1ccc(S(=O)(=O)N(C)CC(=O)N2CCCC2)cc1Cl | 1.26%
8 | COc1ccc(/C=N/Nc2ncnc3sc4c(c23)CCCC4)cc1O | -0.22%
9 | CC1CCCN(CC(O)COc2ccc3c(c2)OCO3)C1 (stereo not given) | 0.12%
10 | Cc1ccc(SCCC(=O)OCC(=O)Nc2ncc(Cl)cc2Cl)cc1 | 0.04%
11 | COCCNC(=S)N/N=C/c1c(C)[nH]c2ccccc12 | -0.55%
12 | COC(=O)CCC(=O)N1CCCC(CO)(Cc2ccccc2)C1 (stereo not given) | 0.1%
13 | CCC(C)(C)NC(=O)CN(C(=O)C(=O)Nc1ccc2c(c1)OCCO2)C(C)(C)CC | 2.48%
14 | O=C(N/N=C/c1sc(N2CCCCC2)nc1-c1cccs1)c1cccnc1 | -0.08%
15 | CCC(=O)/C=C1\Sc2ccccc2N1CC | 0.19%
16 | COc1ccc(-c2[nH]ncc2CN(Cc2nccn2C)C(C)C)cc1F | 2.14%
17 | Cc1c(Cl)c([N+](=O)[O-])nn1CC(=O)NCC1CCCO1 (stereo not given) | -0.1%
18 | C=CCn1c(SCc2ccc(Cl)c(Cl)c2)nnc1C(CO)NC(=O)c1ccc(OC)cc1 (stereo not given) | 1.4%
19 | S=c1[nH]nc(NCCc2ccccc2)s1 | -0.12%
20 | COc1ccc(NS(=O)(=O)c2cc(NC(=O)C3CCCCC3)ccc2N2CCOCC2)cc1 | 0.89%
21 | Nc1nc(CC(=O)CSc2ccc(Cl)cc2)nc(Nc2ccc(F)cc2)n1 | 0.01%
22 | COC(=O)c1c(C(=O)OC)c(-c2cccc(C)c2)n2c1CS(=O)C2 (stereo not given) | 0.19%
23 | Cc1c(CCO)sc[n+]1CC(=O)OC12CC3CC(CC(C3)C1)C2 | 0.29%
24 | CCc1nnc(NC(=O)CSc2nnnn2-c2cccc(C(C)=O)c2)s1 | 0.21%

Row | Structure (SMILES) | inhibition
25 | CCC1SC(CC)C(=O)N(CC(=O)NC2CCCCC2)C1=O (stereo not given) | 0.07%
26 | Cc1cc(C)cc(NC(=O)COC(=O)c2cc(C)oc2C)c1 | 1.39%
27 | COC(=O)c1ccc(COC(=O)c2cnccn2)cc1 | 0.17%
28 | C=CCn1c(SCCOc2ccc(OC)cc2)nnc1C(NC(=O)c1ccc(OC)cc1)C(C)C (stereo not given) | 48.2% (active)
29 | COCCCNC(NC(=O)c1ccc(OC)cc1)C(Cl)(Cl)Cl (stereo not given) | 0.77%
30 | Cc1c(CCOC(=O)c2cc([N+](=O)[O-])ccc2Cl)sc[n+]1CCCCS(=O)(=O)[O-] | 1.17%
31 | O=C(CN(C(=O)c1csnn1)c1cccc(F)c1)NCc1ccc(F)cc1 | 1.22%
32 | COc1cc(C(=O)NCc2nnc(SCC(=O)Nc3nc4ccc(C)cc4s3)o2)cc(OC)c1OC | -2.31%
33 | O=C1c2cccc3c([N+](=O)[O-])ccc(c23)C(=O)N1CC1CCCO1 (stereo not given) | 0.98%
34 | COC(=O)c1cc(NC(=O)CN2CCN(C(C)=O)CC2)cc(C(=O)OC)c1 | 1.14%
35 | CSc1ccccc1NC(=O)Cc1ccc(Br)cc1 | 1.94%
36 | O=C(Oc1c(-c2ccco2)oc2ccccc2c1=O)c1cccnc1 | 1.71%
37 | c1ccc(CN=C2Nc3ccccc3CS2)nc1 | 0.26%
38 | C/C(=N/OC(=O)c1cccc(C(F)(F)F)c1)c1cnccn1 | -0.43%
39 | COC(=O)CC1=NN(c2nc(C)cc(C)n2)C(=O)C1 | 3.04%
40 | COc1ccccc1NC(=O)CCSc1nnc(-c2ccc(O)cc2)o1 | 0.42%
41 | NS(=O)(=O)c1cccc(NC(=O)CSc2nc3ccccc3n2-c2ccccc2)c1 | -1.23%
42 | CCn1c(SCC(=O)Nc2nccs2)nnc1-c1ccco1 | 0.22%
43 | CCC(=O)/C(=C(/O)c1ccccc1)c1nc2ccccc2[nH]1 | 0.14%
44 | Cc1nn(CCOc2ccc(Br)cc2)c(C)c1[N+](=O)[O-] | 1.06%
45 | Cc1ccc(O)c(-c2cc(C(=O)Nc3c(C)n(C)n(-c4ccccc4)c3=O)[nH]n2)c1 | 0.33%
46 | O=C1CN(C(=O)CN2C(=O)NC3(CCCCC3)C2=O)c2ccccc2N1 | 0.2%
47 | C/C(=N\NC(=O)C(N)=O)c1ccc2c(c1)OCCO2 | 1.58%
48 | CCOC(=O)C1(C)NC(c2ccco2)C2C(=O)N(c3ccccc3)C(=O)C21 (stereo not given) | 0.47%

Row | Structure (SMILES) | inhibition
49 | CSc1ccc(/C=N/NC(=O)c2cccc(Cl)c2)cc1 | -0.32%
50 | COCC(C)NCc1cc(Br)ccc1OC (stereo not given) | 0.42%
51 | Cc1ccccc1CSc1nnc(-c2ccccc2)c(=O)[nH]1 | 0.19%
52 | CC(=O)N(CN1C(=O)C2C3C=CC(C3)C2C1=O)c1cccc(Cl)c1 (stereo not given) | 0.48%
53 | CCOc1cnc(C(=O)NNC(=O)c2ccccc2Br)o1 | -0.12%
54 | Cc1cccc(C)c1OCC(O)CN1CCCCC1 (stereo not given) | 0.13%
55 | COc1ccc(C2=NN(C(=O)CCC(=O)O)C(c3cccs3)C2)cc1OC (stereo not given) | 0.01%
56 | Cc1ccccc1OCC(O)CN1CCN(c2ccccn2)CC1 (stereo not given) | 2.19%
57 | CC(=O)Nc1ccccc1OC(C)C(=O)N1CCC(C)CC1 (stereo not given) | 0.05%
58 | CCn1c(COc2c(C)cccc2C)nnc1SCc1nc2ccccc2c(=O)[nH]1 | 0.72%
59 | COC(=O)C(C(=O)Nc1cccc(Cl)c1C)C1CCCC1 (stereo not given) | -0.03%
60 | CCOC(=O)NC(=O)CSc1nnc(SCCC(=O)O)s1 | 0.52%
61 | NC(=O)COC(=O)c1sc2cc(F)ccc2c1Cl | -0.04%
62 | COc1ccc(Cl)cc1NC(=O)C(C)N1CCc2ccccc21 (stereo not given) | 0.39%
63 | CCn1c(-c2cccnc2Cl)nc2cc(C)c(C)cc21 | 0.26%
64 | O=C(CCS(=O)(=O)Cc1ccccc1)Nc1ccc2c(c1)OCCO2 | 0.73%
65 | COC(=O)c1nn(-c2cccc(Cl)c2)ccc1=O | -0.18%
66 | COc1cccc(NC(=S)NC(=O)c2c(Cl)c(C)nn2C)c1 | -0.45%
67 | CCS(=O)(=O)c1ccc(O)c(NC(=O)COc2ccc(Cl)cc2)c1 | 0.2%
68 | CCOc1ccc2nc(NC(=O)c3cc([N+](=O)[O-])ccc3N3CCOCC3)sc2c1 | -1.41%
69 | Cc1nc(CN2CCN(C(=O)CCc3nnc(Cc4c[nH]c5ccccc45)o3)CC2)cs1 | -1.57%
70 | O=C(O)CC(SCC(=O)Nc1ccc(Br)cc1)C(=O)O (stereo not given) | -0.05%
71 | CN1CCN(/N=C/c2ccc(C#N)cc2)CC1 | 1.07%
72 | C/C(CC1CC(C)(C)OC1=O)=N/Nc1nc(-c2ccccc2)cs1 (stereo not given) | -0.4%

Row | Structure (SMILES) | inhibition
73 | COc1ccc(Br)cc1/C=N/Nc1ccc(Cl)c(C(=O)O)c1 | -0.4%
74 | C#CCOCCOCCOCCNc1nc(N2CCN(C(=O)[C@H](CCCCN)n3cc([C@@H](N)C(C)CC)nn3)CC2)nc(N2CCN(C(=O)[C@H](Cc3ccc(O)cc3)n3cc([C@@H](N)C(C)CC)nn3)CC2)n1 (stereo not given in full) | 0.44%
75 | O=c1[nH]c2cccnc2n(CCNc2ncc(C(F)(F)F)cc2Cl)c1=O | 0.11%
76 | O=C(O)c1cccc(NC(=O)c2cc(-c3cccc(Cl)c3)nc3ccccc23)c1 | -0.61%
77 | Cc1ccc(C(NC(=O)N2CCCC2)C(Cl)(Cl)Cl)cc1F (stereo not given) | 0.9%
78 | Cc1c(C(=O)NCCCc2ccccc2)cccc1[N+](=O)[O-] | 0.92%
79 | CCOc1ccc(C(=O)Nc2cccc(SC)c2)cc1 | 0.08%
80 | CCC(=O)c1ccc(N2CCN(C(=O)c3cc([N+](=O)[O-])ccc3F)CC2)c(F)c1 | 2.09%
81 | CN(CC(=O)Nc1ccccc1F)CC(=O)Nc1ccccc1Br | -0.22%
82 | COc1ccc(CN2CCNC(=O)C2CC(=O)N(C)Cc2ccccn2)cc1OC (stereo not given) | 0.3%
83 | Cc1nc(S(=O)(=O)c2ccc(Br)cc2)nc2c1CCC2 | 0.58%
84 | CCCCCc1nnc(NC(=O)c2ccc(=O)n(C)n2)s1 | 0.44%
85 | O=C(CN(c1cccc(Cl)c1)S(=O)(=O)c1ccccc1)NN=C1CCCC1 | 0.27%
86 | CC1=C(C)CC(C(=O)NC(C)CCc2ccccc2)C(C(=O)O)C1 (stereo not given) | 0.3%
87 | NS(=O)(=O)c1ccc(CCNC(=O)c2ccc(Cl)cc2[N+](=O)[O-])cc1 | 1.3%
88 | CC(=O)c1ccc(NC(=O)CSC(=S)N2CCCC2)cc1 | 0.83%
89 | CN(CCOc1ccccc1)Cc1nc2cc(Cl)ccc2c(=O)[nH]1 | 0.26%
90 | Cc1nc(CC(=O)NNS(=O)(=O)c2ccc(F)c(Cl)c2)cs1 | 1.15%
91 | COc1ccccc1NC(=O)c1cc(Cl)nnc1Cl | 1.04%
92 | O=S(=O)(Cc1ccccc1)c1nc2ccccc2n1Cc1ccccn1 | 1.49%
93 | CC[C@H](C)[C@@H](C(=O)N1CCNCC1)n1cc([C@@H](N)Cc2ccc(O)cc2)nn1 | 0.31%
94 | CCC(CC)c1nnc(NC(=O)/C=C/c2ccco2)s1 | 0.26%
95 | N#Cc1cnn2cc(CCN3CCOCC3)c(-c3ccc(F)cc3)nc12 | 1.26%
